Test [1] can be described thus: Primary fluorescence-based thiol-reactive (MSTI) qHTS assay for identification of artifact compounds. (AID 1845221).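 For activity change, negative = thiol reactive: thiol-reactive compounds lower the probe fluorescence signal.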 Note: nearly all actives have a fitted effect of over 65% in size. Note: potency is the fitted concentration of half-maximal effect. To be noted: MSTI thiol-reactivity probe, 1 h; series mostly up to 53.8 µM. The essentials:
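Probe: MSTI 4 uM, PBS pH 7.4, 2% DMSO. Incubation 1 h, RT, light-protected. Readout fluorescence 525/598 nm.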
(Quantitative high-throughput screening tests each substance at several concentrations.)

Test [2] deals with Nanoluciferase (engineered Oplophorus gracilirostris luciferase). In words: Primary Nanoluciferase (NLuc) qHTS assay for identification of artifact compounds. (AID 1845222).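 Note: 0% = DMSO and -100% = no enzyme.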 To be noted: NLuc-conditioned medium, Nano-Glo luminescence, 5 min; series mostly up to 54.1 µM. In outline: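 Concentration-response data were obtained by luminescence after 5 min with Nano-Glo substrate at 1:100. The enzyme was diluted S16 NLuc-expressing cell medium, preincubated with compound for 15 min at RT. Curves were fitted with a 4-parameter Hill model.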

Test [3] in a line: Primary redox qHTS assay for identification of artifact compounds. (AID 1845223).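 Note: 0% = DMSO and 100% = reference compound.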 The note with it: Amplex Red/HRP redox cycling with DTT, fluorescence; series mostly up to 53.8 µM. The essentials:
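Redox-cycling detection via DTT (250 uM final) oxidation coupled to Amplex Red (25 uM)/HRP (250 mU/mL) in HBSS. 15 min preincubation plus 30 min after DTT, room temperature. Ex/Em 525/598 nm; 4-parameter Hill fit against DMSO and 10 uM DA3003.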

From PubChem BioAssay (NCATS) come the findings set out here.

Molecules are shown by their SMILES. Unmarked numbers belong to inactive results. Inconclusive results are not listed. The source made the active and inactive calls. Calls come from the whole dose curve; as a rule, active = well fitted curve in the direction sought with a large enough effect; inconclusive = small, poorly fitted or top-dose-only effect, or another doubt; inactive = no such curve, though single readings can be large; an effect the other way counts as inactive or inconclusive.

As to `COc1ccc(C(OC2OC(CO)C(O)C(O)C2O)C(C)O)cc1` (centres undefined), the Potency in test [1] is 14.7 µM (active). Further, the Potency result in test [2] and in test [3] was “inactive” in each case.

Take `O=C1N(CC2CCCCN2)CCN1c1ccccc1` (centres undefined): the Potency entry in test [1], in test [2] and in test [3] was “inactive” in each case.

For `CNC(=O)c1ccc(Nc2ncc(C(F)(F)F)c(NCc3nccnc3N(C)S(C)(=O)=O)n2)cc1`, the Potency result in test [1], in test [2] and in test [3] was “inactive” throughout.

`O=C(O)CCc1cccc(O[C@@H]2O[C@H](CO)[C@@H](O)[C@H](O)[C@H]2O)c1O`: the Potency in test [1] is 8.26 µM (active). The Potency result in test [2] and in test [3] was “inactive” throughout.

With `C=CC1(C)CC(OC(=O)C(=C)C(O)COC(C)=O)C(C(=C)C(=O)OC)C(O)C1C(=C)CO` (centres undefined), the Potency entry in test [1], in test [2] and in test [3] was “inactive” in each case.

Consider `Cc1cc(N2CCCCC2)nc2ccccc12`, for which the Potency entry in test [1], in test [2] and in test [3] was “inactive” in each case.

Regarding `CCC(NC(=O)CC(NC(=O)C(CO)NC(=O)C(CC)NC(=O)c1ccc[nH]1)c1ccccc1)C(=O)O` (centres undefined), the Potency entry in test [1], in test [2] and in test [3] was “inactive” in each case.

As to `CC1(C)CC[C@]2(C(=O)O)CC[C@]3(C)C(=CCC4[C@@]5(C)C[C@H](O)[C@H](O[C@@H]6OC[C@H](O)[C@H](O)[C@H]6O)[C@@](C)(CO)C5CC[C@]43C)[C@@H]2C1` (some centres undefined), the Potency result in test [1], in test [2] and in test [3] was “inactive” each time.

`C=C1CC2[C@]3(C)C(=C(O)C(=O)[C@@]2(C)[C@]2(C(=O)OC)C(=O)C(C)OC(=O)[C@@]12C)C(C)(C)C(=O)CC3O` (some centres undefined): the Potency entry in test [1], in test [2] and in test [3] was “inactive” each time.

As for `C=C1C[C@]23C[C@H]1CC[C@H]2[C@@]12C=C[C@H](O)[C@@](C)(C(=O)O1)[C@H]2[C@@H]3C(=O)O`, the Potency entry in test [1], in test [2] and in test [3] was “inactive” throughout.

With `C[C@@H]1O[C@@H](OC[C@H]2O[C@@H](OCC3CCC4CC3C4(C)C)[C@H](O)[C@@H](O)[C@@H]2O)[C@H](O)[C@H](O)[C@H]1O` (some centres undefined), the Potency in test [1] is 11.6 µM (active). The Potency entry in test [2] and in test [3] was “inactive” each time.

Consider `C=C1CC2(C(=O)O)CC1CCC2C1(C)CCCC2(C)C(=O)OC(O)C21` (centres undefined), for which the Potency entry in test [1], in test [2] and in test [3] was “inactive” each time.

In the case of `CC1CC(O)CC(C)(C)C1(O)CCO` (centres undefined), the Potency result in test [1], in test [2] and in test [3] was “inactive” each time.

On to `Cc1c(N2C(=O)c3ccc(C(=O)O)cc3C2=O)c(=O)n(-c2ccccc2)n1C`, for which the Potency entry in test [1], in test [2] and in test [3] was “inactive” throughout.

On to `C=C1CCC2C(C)(C)CC(=O)CC2(C)C1CCC(C)CCOC(C)=O` (centres undefined), for which the Potency result in test [1], in test [2] and in test [3] was “inactive” each time.

Consider `CCNC(=O)CCC/C=C\C[C@@H]1[C@@H](/C=C/C(O)CCc2ccccc2)[C@@H](O)C[C@@H]1O` (some centres undefined), for which the Potency result in test [1], in test [2] and in test [3] was “inactive” each time.

As for `CN(C)C/C=C/C(=O)Nc1ccc(C(=O)Nc2cccc(Nc3ncc(Cl)c(-c4c[nH]c5ccccc45)n3)c2)cc1`, the Potency entry in test [1], in test [2] and in test [3] was “inactive” in each case.

On to `CC1(C)O[C@]23C[C@H]1C[C@H](OC(=O)c1ccoc1)[C@]2(C)[C@@H](OC(=O)c1ccoc1)CCC3(C)O` (some centres undefined), for which the Potency result in test [1], in test [2] and in test [3] was “inactive” each time.

Turning to `COc1cc(C(C)=O)ccc1O[C@@H]1O[C@H](CO[C@@H]2O[C@@H](C)[C@H](O)[C@@H](O)[C@H]2O)[C@@H](O)[C@H](O)[C@H]1O`, the Potency result in test [1], in test [2] and in test [3] was “inactive” in each case.

Regarding `COc1cc(/C=C/C(=O)OC2CC3CCC2(C)C3(C)C)ccc1O` (centres undefined), the Potency result in test [1], in test [2] and in test [3] was “inactive” throughout.

On to `COc1cc(/C=C/C(=O)O[C@H]2[C@H](O)[C@@H](CO)O[C@@]2(CO)O[C@H]2O[C@H](COC(=O)c3ccc(O)cc3)[C@@H](O)[C@H](O)[C@H]2O)cc(OC)c1OC`, for which the Potency result in test [1], in test [2] and in test [3] was “inactive” throughout.

Turning to `C[C@@H]1O[C@@H](O[C@@H]2[C@@H](O)[C@H](O[C@@H]3[C@@H](O)[C@@H](O)[C@H](O[C@H]4[C@H](OC(=O)[C@]56CCC(C)(C)C[C@H]5C5=CCC7[C@@]8(C)C[C@H](O)[C@H](O[C@@H]9O[C@@H](C)[C@H](O)[C@@H](O)[C@H]9O)[C@@](C)(CO)C8CC[C@@]7(C)[C@]5(C)C[C@H]6O)O[C@H](C)[C@H](O)[C@@H]4O)O[C@H]3C)OC[C@H]2O)[C@H](O)[C@H](O)[C@H]1O` (some centres undefined), in test [1], the activity change, negative = thiol reactive is 292% [at 11.5 µM]. Moreover, the activity, negative = inhibition in test [2] was 4.95% [at 11.6 µM]. The redox activity (% of DA3003) in test [3] was 10.9% [at 11.5 µM].

In the case of `C[C@@H]1O[C@@H](O[C@H]2[C@H](OC(=O)C34CCC(C)(C)CC3C3=CCC5C6(C)CC(O)C(O[C@@H]7O[C@H](CO)[C@@H](O)[C@H](O)[C@H]7O)C(C)(C(=O)O)C6CCC5(C)C3(CO)CC4)O[C@H](C)[C@H](O)[C@@H]2O)[C@H](O)[C@H](O)[C@H]1O[C@@H]1OC[C@@H](O)[C@H](O)[C@H]1O` (some centres undefined), the activity change, negative = thiol reactive in test [1] is 89.3% [at 11.5 µM]. In addition, the activity, negative = inhibition in test [2] is 2.8% [at 11.6 µM]. In addition, the redox activity (% of DA3003) in test [3] was 9.03% [at 11.5 µM].
